{"source": "PubChem BioAssay AID463173", "about": "(ICCB-Longwood Screening Facility, Harvard Medical School, 2010)", "note": "In all, about 52,000 compounds went through this assay and about 4,300 (8.3%) were called active. Shown is part of a subset that was picked to be rich in actives. A number with no mark means an inactive call. No stated cut-off is given here; in the data, active means survival mostly below about 52% (no sharp cut-off); inactive means mostly above about 56%.", "data": [{"tested_on": "DeltatarO mutant", "test": "growth inhibition of S. aureus wild type versus tarO mutant, primary screen, teichoic acid synthesis inhibitors, RN4220, OD600 (AID 463173)", "settings": "OD600, 18 h, active compounds read low, screened at 18.75 µg/mL (by protocol)", "values": [{"smiles": "CC1=C(C)CC(C(=O)Nc2ccc(NC(=O)NC3CCCCC3)cc2)C(C(=O)O)C1", "note": "(centres undefined)", "survival": "81%"}, {"smiles": "Cc1ccc(C)c(CN2C(=O)c3ccccc3S(=O)c3ccc(C(=O)NCCC4=CCCCC4)cc32)c1", "note": "(centres undefined)", "survival": "52%"}, {"smiles": "CCOc1ccc(NC(=O)Cn2c(=O)c(CNc3ccc(CC)cc3)cc3cc4c(cc32)OCO4)cc1", "survival": "47% (active)"}, {"smiles": "COc1cc(NC(=O)N2CCC3(CC2)Nc2cc(F)ccc2-n2cccc23)cc(OC)c1OC", "survival": "105%"}, {"smiles": "Cc1cc(C)cc(N2CC(c3nc(-c4cccc(Cl)c4)no3)CC2=O)c1", "note": "(centres undefined)", "survival": "37% (active)"}, {"smiles": "CSc1nc2sc3c(c2c(=O)n1-c1ccccc1)CCC(C(C)(C)C)C3", "note": "(centres undefined)", "survival": "18% (active)"}, {"smiles": "CC1=C(C(=O)OC2CCCC2)C(c2c(Cl)cccc2Cl)CC(=O)N1", "note": "(centres undefined)", "survival": "71%"}, {"smiles": "COc1ccccc1C(=O)Nc1ccc(OCc2cc(=O)n3ccc(C)cc3n2)cc1", "survival": "89%"}, {"smiles": "COc1ccccc1N1CCN(C(=O)C2CCN(S(=O)(=O)c3cn(C)cn3)CC2)CC1", "survival": "46% (active)"}, {"smiles": "C=CCNc1nc(C(C)C)nc2c1nnn2Cc1ccccc1", "survival": "86%"}, {"smiles": "COc1ccc(NC(=O)C2(c3cccs3)CCOCC2)cc1Cl", "survival": "91%"}, {"smiles": "Cc1ccc(CN(C(=O)COc2ccccc2[N+](=O)[O-])c2ccccn2)o1", "survival": "69%"}, {"smiles": "Cc1ccc(CCNC(=O)C2COc3ccccc3C2)cc1", "note": "(centres undefined)", "survival": "74%"}, {"smiles": "CCc1ccc(CNC(=O)c2cnc3sc(N4CCCCC4)nn3c2=O)cc1", "survival": "99%"}, {"smiles": "CCN(CCCNC(=O)CN1N=C(c2ccccc2)CCC1=O)c1ccccc1", "survival": "-5% (active)"}, {"smiles": "CCOc1ccc2cc(-c3nnc(Nc4ccc(C)cc4)s3)c(=O)oc2c1", "survival": "80%"}, {"smiles": "COC(=O)c1scc(-c2ccc(C)cc2)c1S(=O)(=O)N1CCN(c2ccccc2F)CC1", "survival": "118%"}, {"smiles": "CCOc1ccc(-c2noc(CSc3nnc(-c4ccccc4)n3-c3ccccc3)n2)cc1", "survival": "66%"}, {"smiles": "CC(C)(C)c1ccc(C(=O)NC2CCSC2=O)cc1", "note": "(centres undefined)", "survival": "92%"}, {"smiles": "COc1cc(OC)c(NC(=O)CCCn2nc(C)c3c(C)n(-c4ccccc4)nc3c2=O)cc1Cl", "survival": "32% (active)"}, {"smiles": "O=C(Nc1cccc(Cl)c1)N1CCSc2ccccc21", "survival": "79%"}, {"smiles": "COc1ccc(-c2nsc(NC(=O)C(C)Oc3ccc(Cl)c(C)c3)n2)cc1", "note": "(centres undefined)", "survival": "45% (active)"}, {"smiles": "COc1ccccc1NC(=O)CSc1nc(-c2ccc(C(C)(C)C)cc2)c(C#N)c(=O)[nH]1", "survival": "52%"}, {"smiles": "Cc1ccc(Cl)cc1NC(=O)CSc1nc2ccccc2c2nc(-c3ccccc3)nn12", "survival": "113%"}, {"smiles": "CCOc1ccc(NC(=O)c2c(NC(=O)Cc3ccccc3)sc3c2CCCCC3)cc1", "survival": "48%"}, {"smiles": "CSc1nc(Nc2ccc(F)cc2)cc(-c2ccccc2)n1", "survival": "-5% (active)"}, {"smiles": "CCC(=O)Nc1ccccc1-c1nc2ccccc2n(C(CC)C(=O)Nc2cccc(C(C)=O)c2)c1=O", "note": "(centres undefined)", "survival": "91%"}, {"smiles": "CCS(=O)(=O)c1ncc(N(Cc2ccco2)Cc2sccc2C)c(C(=O)Nc2ccc(C)cc2C)n1", "survival": "53% (active)"}, {"smiles": "COC(=O)c1ccc(C=Nc2ccc(O)c(-c3nc4ccccc4o3)c2)cc1", "survival": "93%"}, {"smiles": "CC(=O)N1CCC2(CC1)OC(=O)C(C)=C2C(=O)NCc1ccc(Cl)cc1", "survival": "58%"}, {"smiles": "CCOC(=O)c1c(Nc2ccc(OCC)cc2)nnc(-c2ccccc2)c1-c1ccccc1", "survival": "-2% (active)"}, {"smiles": "O=C(COc1ccc(Cl)cc1)Nc1nnc2n1CCS2", "survival": "124%"}, {"smiles": "COc1ccc2nc(N(Cc3cccnc3)C(=O)c3ccco3)sc2c1", "survival": "101%"}, {"smiles": "CCCN1CCN(CCCNC(=O)c2ccc3c(c2)sc2nc(-c4ccc(OCC)cc4)cn23)CC1", "survival": "28% (active)"}, {"smiles": "O=C(NCc1ccc(Cl)cc1)c1cc2ccc3cccnc3c2[nH]1", "survival": "58%"}, {"smiles": "O=C(CSc1nc2c([nH]c3ccccc32)c(=O)n1-c1ccccc1)N1CCCCC1", "survival": "73%"}, {"smiles": "O=C(O)c1ccccc1C(=O)N1CCC(C(=O)c2ccccc2)CC1", "survival": "104%"}, {"smiles": "CCOc1ccc(CCNC(=O)c2c(C)oc3ncn(C)c(=O)c23)cc1", "survival": "84%"}, {"smiles": "O=C(c1ccc2c(c1)OCO2)c1cn(Cc2ccc(Cl)cc2)c2ccc(F)cc2c1=O", "survival": "55% (active)"}, {"smiles": "COc1ccc(Cl)cc1C(=O)N1CCCC1", "survival": "100%"}, {"smiles": "COc1cc(C(=O)Nc2sc3c(c2C(N)=O)CCC(C)C3)cc(OC)c1OC", "note": "(centres undefined)", "survival": "53%"}, {"smiles": "COc1ccccc1OCCCn1c(C2CC(=O)N(c3ccc(F)cc3)C2)nc2ccccc21", "note": "(centres undefined)", "survival": "76%"}, {"smiles": "CCCSc1ncc(Cl)c(C(=O)Nc2scc(-c3ccc(C)cc3)c2C(=O)OCC)n1", "survival": "62%"}, {"smiles": "Cc1c(CNC2CCCCC2)c(C(=O)O)c(C)n1Cc1ccc(F)cc1", "survival": "85%"}, {"smiles": "COc1ccc(-c2nc(C)c(CCNC(=O)c3cccc(C)c3)s2)cc1OC", "survival": "86%"}, {"smiles": "COc1ccc(C(=O)NCCn2cc(SCc3cc(C)ccc3C)c3ccccc32)cc1", "survival": "57%"}, {"smiles": "Cc1ccc(N2CNC(=O)c3c(C)cc(C)nc32)cc1", "survival": "74%"}, {"smiles": "CCSc1nnc2c(n1)OC(c1cc(OC)c(OC)c(OC)c1)Nc1ccccc1-2", "note": "(centres undefined)", "survival": "61%"}, {"smiles": "Cc1cc(C)c(NC(=O)Cn2nnc(C(=O)NCc3cccs3)c2N)c(C)c1", "survival": "91%"}, {"smiles": "CCOc1ccccc1NC(=O)CN1C(=O)C(=O)c2ccccc21", "survival": "94%"}, {"smiles": "OCCN(CCO)CC(O)Cn1c2ccc(Br)cc2c2cc(Br)ccc21", "note": "(centres undefined)", "survival": "2% (active)"}, {"smiles": "COc1cc(Cl)c(C)cc1NC(=O)CCc1c(C)nc2cc(-c3cccc(F)c3)nn2c1C", "survival": "74%"}, {"smiles": "CCc1ccc2oc(C(=O)Nc3ccccc3OC)cc(=O)c2c1", "survival": "49%"}, {"smiles": "COc1ccc(C(=O)NNc2ncnc3c2cnn3-c2ccccc2)cc1", "survival": "92%"}, {"smiles": "COCCCNC(=O)CSC1=Nc2ccccc2C2=NC(CCC(=O)NCc3ccccc3OC)C(=O)N12", "note": "(centres undefined)", "survival": "78%"}, {"smiles": "CN(Cc1ccccc1)C(=O)CSc1nnc(-c2cccc(Cl)c2)o1", "survival": "85%"}, {"smiles": "COc1ccc(OC)c(CCNC(=O)CCn2c(=O)c3cccn3c3ccc(F)cc32)c1", "survival": "58%"}, {"smiles": "Cc1ccc(-n2ncc(C(=O)N3CCN(C4CCCCC4)CC3)c2C2CCN(C(=O)OC(C)(C)C)CC2)cc1C", "survival": "85%"}, {"smiles": "CC(CNC(=O)CCn1c(=O)c2cccn2c2ccc(F)cc21)c1ccccc1", "note": "(centres undefined)", "survival": "34% (active)"}, {"smiles": "Cc1c(Cl)cccc1NC(=O)CN1C(=O)COc2ccc(S(=O)(=O)Nc3ccccc3)cc21", "survival": "60%"}, {"smiles": "CCN(CC)N=Nc1ccc(S(=O)(=O)Nc2nc(C)cc(C)n2)cc1", "survival": "100%"}, {"smiles": "Cc1ccc(Cl)cc1N1CCN(C(=O)c2ccc(NC(=O)c3nsc4ccccc34)cc2)CC1", "survival": "6% (active)"}, {"smiles": "CCCC(c1nnnn1CC1CCCO1)N(Cc1cccs1)Cc1cc2ccc(C)c(C)c2[nH]c1=O", "note": "(centres undefined)", "survival": "71%"}, {"smiles": "O=C(c1ccccc1)C(Nc1ccccn1)c1ccccc1", "note": "(centres undefined)", "survival": "99%"}, {"smiles": "COc1cccc(C(=O)N2c3nc(-c4ccco4)nn3C3(CCCCC3)[C@@H]3CCCC[C@@H]32)c1", "survival": "95%"}, {"smiles": "CN1C(=O)CC(NCCc2ccc(S(N)(=O)=O)cc2)C1=O", "note": "(centres undefined)", "survival": "72%"}, {"smiles": "Cc1ccc2cccc(NC(=O)c3cccc4c(Cl)cccc34)c2n1", "survival": "63%"}, {"smiles": "CCc1ccc2oc(-c3ccc(NC(=O)c4ccc(OC)c(Br)c4)cc3)nc2c1", "survival": "60%"}, {"smiles": "CCN(CC)S(=O)(=O)c1ccc2c(c1)N(CC(=O)NCCCN1CCN(c3ccccc3F)CC1)C(=O)CO2", "survival": "77%"}, {"smiles": "CCN(C(=O)c1nn(-c2ccc(OC)c(Cl)c2)c(=O)c2c1c1ccccc1n2C)c1cccc(C(F)(F)F)c1", "survival": "75%"}, {"smiles": "CCCC1=Nc2cc(C(=O)NC3CCCCC3)ccc2Sc2ccc(C)cc21", "survival": "94%"}, {"smiles": "Cc1ccc(S(=O)(=O)NCC(c2ccc(N(C)C)cc2)N2CCc3ccccc32)cc1", "note": "(centres undefined)", "survival": "0% (active)"}, {"smiles": "COc1cccc2sc(NC(=O)c3ccc4c(c3)OCCO4)nc12", "survival": "88%"}, {"smiles": "CCc1ccccc1NC(=O)N1CCN(c2cc(-c3noc(C)n3)ccc2C)CC1", "survival": "134%"}, {"smiles": "O=C1CN(C(=O)COc2ccc(Cl)cc2Cl)C(c2ccccc2)c2cc(F)ccc2N1", "note": "(centres undefined)", "survival": "88%"}, {"smiles": "COc1cccc2cc(C(=O)NCCc3c(C)[nH]c4ccc(Br)cc34)c(=O)oc12", "survival": "121%"}, {"smiles": "CC1=C(C(=O)Nc2ccc(C)cc2C)C(c2sccc2C)n2ncnc2N1", "note": "(centres undefined)", "survival": "68%"}, {"smiles": "CC(C)CSc1ccccc1NC(=O)c1sc2nc(-c3ccncc3)ccc2c1N", "survival": "46% (active)"}, {"smiles": "Cc1c(NC(=O)c2cc(-c3cccc(O)c3)on2)c(=O)n(-c2ccccc2)n1C", "survival": "56%"}, {"smiles": "Cc1ccc(S(=O)(=O)N2CCOCC2)cc1C(=O)Nc1ccccc1C(=O)O", "survival": "83%"}, {"smiles": "COc1ccc(C(=O)Nc2nc3n(n2)C(c2ccc(F)cc2)C=C(c2ccc(Cl)cc2)N3)cc1", "note": "(centres undefined)", "survival": "54%"}, {"smiles": "CCN1CCN(Cc2c(O)ccc3oc(C)c(C(=O)Nc4ccc(OC)cc4)c23)CC1", "survival": "78%"}, {"smiles": "c1ccc(-c2nnc(SCc3cccnc3)o2)cc1", "survival": "54% (active)"}, {"smiles": "CCOCCCNC(=O)C1CCN(c2nn3cc(-c4ccc(F)cc4)nc3s2)CC1", "survival": "86%"}, {"smiles": "COc1cccc(-c2nc3c(C#N)c[nH]n3c2NC2CCCCC2)c1OC", "survival": "60%"}, {"smiles": "O=C(Cn1ccc2cc(S(=O)(=O)N3CCCCC3)ccc21)NCc1cccc(Cl)c1", "survival": "117%"}, {"smiles": "CC1CCN(c2nn3c(=O)c(C(=O)NCCc4ccccc4)cnc3s2)CC1", "survival": "95%"}, {"smiles": "Cc1ccc(-n2ncc(C(=O)NC3CCCC3)c2C2CCN(C(=O)OC(C)(C)C)CC2)c(C)c1", "survival": "70%"}, {"smiles": "CN(C)c1ccc(C(CNC(=O)COc2ccc(Cl)cc2)N2CCOCC2)cc1", "note": "(centres undefined)", "survival": "55%"}]}]}
